For some of these results: Potency and affinity values are given separately.
Columns and labels:
Design in all cases: scale not given: direction of the effect not stated beside the values
[1] = biological target: Protein translocase subunit SecA (Escherichia coli (strain K12)) (UniProt P10408); assay: Assay to Identify E. coli SecA ATPase Inhibitors; format: functional; conditions: 30 µM
[2] = biological target: T1, Ubiquitin-activating enzyme e1, putative (Leishmania donovani (strain BPK282A1)) (UniProt E9BSI1); assay: Leishmania donovani Ubiquitin Activating Enzyme (LdE1); format: functional; conditions: 30 µM
T1 sequence (whole entry): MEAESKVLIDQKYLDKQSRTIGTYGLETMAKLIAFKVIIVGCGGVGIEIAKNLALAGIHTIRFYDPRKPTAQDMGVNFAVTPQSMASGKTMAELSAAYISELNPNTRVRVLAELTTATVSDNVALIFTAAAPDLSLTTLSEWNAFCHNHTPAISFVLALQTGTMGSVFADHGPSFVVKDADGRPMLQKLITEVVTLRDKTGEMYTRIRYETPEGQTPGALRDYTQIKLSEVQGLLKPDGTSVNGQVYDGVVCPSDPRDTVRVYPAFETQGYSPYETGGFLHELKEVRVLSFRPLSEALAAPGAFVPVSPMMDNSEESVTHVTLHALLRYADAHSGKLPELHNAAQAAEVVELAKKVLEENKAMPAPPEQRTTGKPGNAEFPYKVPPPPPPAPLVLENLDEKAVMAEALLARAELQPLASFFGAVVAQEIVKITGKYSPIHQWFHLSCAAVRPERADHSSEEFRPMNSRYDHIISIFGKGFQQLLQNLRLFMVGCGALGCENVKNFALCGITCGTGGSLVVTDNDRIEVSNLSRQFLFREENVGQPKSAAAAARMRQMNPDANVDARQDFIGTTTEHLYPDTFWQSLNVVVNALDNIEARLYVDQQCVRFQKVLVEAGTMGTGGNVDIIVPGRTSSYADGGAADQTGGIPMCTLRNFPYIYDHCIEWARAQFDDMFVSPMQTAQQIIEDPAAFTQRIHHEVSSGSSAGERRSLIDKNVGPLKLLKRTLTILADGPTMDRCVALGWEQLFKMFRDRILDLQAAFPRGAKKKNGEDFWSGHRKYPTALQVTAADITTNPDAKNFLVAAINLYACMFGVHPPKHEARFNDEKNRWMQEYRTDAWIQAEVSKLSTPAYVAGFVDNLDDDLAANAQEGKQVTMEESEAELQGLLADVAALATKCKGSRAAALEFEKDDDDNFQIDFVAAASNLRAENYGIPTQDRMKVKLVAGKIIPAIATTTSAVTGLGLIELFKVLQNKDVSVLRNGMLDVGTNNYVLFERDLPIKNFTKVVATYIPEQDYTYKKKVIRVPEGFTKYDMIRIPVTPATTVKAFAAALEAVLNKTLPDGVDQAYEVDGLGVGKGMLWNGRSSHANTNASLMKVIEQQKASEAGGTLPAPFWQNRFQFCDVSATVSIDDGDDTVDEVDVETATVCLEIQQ

[3] = biological target: AMP-activated protein kinase, AMPK (Homo sapiens) (UniProt P54646+O43741+P54619+Q9UGJ0+Q9Y478+Q13131+Q9UGI9); assay: AMP-dependent Kinase enzyme assay. An in vitro enzyme assay that detects ADP turnover that is directly proportional to AMPK activity. This uses naive AMPK that is activated during the assay with MK-8722; format: functional; conditions: 30 µM
[4] = biological target: Sialic acid-binding Ig-like lectin 9 (Homo sapiens) (UniProt Q9Y336); assay: Hs-Siglec9 ALPHAscreen SOP 20170721; conditions: 10 µM
[5] = system: Trypanosoma cruzi; assay: Trypanosoma cruzi phosphomannomutase and mannose-1-phosphate guanylyltransferase assay; format: functional; conditions: 10 µM
[6] = biological target: T2, Arginase-2, mitochondrial (Homo sapiens) (UniProt P78540); assay: in vitro enzyme assay to detect the production of urea directly proportional to the activity of Arginase II; format: functional; conditions: 33.3 µM; also: in the data most compounds retested in dose-response had high values
T2 sequence (whole entry): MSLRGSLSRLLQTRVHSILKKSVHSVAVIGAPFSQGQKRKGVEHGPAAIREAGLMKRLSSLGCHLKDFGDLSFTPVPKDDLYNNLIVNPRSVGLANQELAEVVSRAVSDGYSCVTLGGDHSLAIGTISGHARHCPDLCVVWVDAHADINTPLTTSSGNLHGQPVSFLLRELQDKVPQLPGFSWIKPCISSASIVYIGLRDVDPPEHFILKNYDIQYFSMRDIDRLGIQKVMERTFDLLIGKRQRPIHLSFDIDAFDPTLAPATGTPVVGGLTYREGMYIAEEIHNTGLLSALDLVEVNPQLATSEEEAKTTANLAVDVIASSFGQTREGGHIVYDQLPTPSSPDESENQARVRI

[7] = biological target: T3, Proteasome subunit beta (Trypanosoma cruzi) (UniProt O96673); assay: Trypanosoma cruzi proteasome chymotrypsin-like activity (TcProtChymo) assay.; also: in the data most compounds retested in dose-response had high values; format: functional; conditions: 9.37 µM
T3 sequence (whole entry): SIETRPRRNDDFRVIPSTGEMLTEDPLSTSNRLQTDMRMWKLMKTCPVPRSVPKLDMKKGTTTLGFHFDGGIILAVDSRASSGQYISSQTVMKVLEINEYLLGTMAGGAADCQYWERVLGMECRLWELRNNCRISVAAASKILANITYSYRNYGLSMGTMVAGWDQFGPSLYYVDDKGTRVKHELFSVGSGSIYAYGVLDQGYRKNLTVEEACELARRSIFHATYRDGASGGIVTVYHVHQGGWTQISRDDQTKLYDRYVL

[8] = species on record: Homo sapiens; assay: To identify inhibition of the IFN signalling (Jak-Stat) pathway via expression of an eGFP reporter gene under the control of an IFN-stimulated response element (ISRE) containing MxA promoter.; format: functional; conditions: 30 µM
[9] = biological target: T4, Tyrosyl-tRNA synthetase, putative (Trypanosoma cruzi (strain CL Brener)) (UniProt Q4DSP6); assay: Trypanosoma cruzi tyrosyl tRNA synthetase (TcYRS) _High Tyrosine SOP; format: functional; conditions: 30 µM; also: in the data most compounds retested in dose-response had high values
T4 sequence (whole entry): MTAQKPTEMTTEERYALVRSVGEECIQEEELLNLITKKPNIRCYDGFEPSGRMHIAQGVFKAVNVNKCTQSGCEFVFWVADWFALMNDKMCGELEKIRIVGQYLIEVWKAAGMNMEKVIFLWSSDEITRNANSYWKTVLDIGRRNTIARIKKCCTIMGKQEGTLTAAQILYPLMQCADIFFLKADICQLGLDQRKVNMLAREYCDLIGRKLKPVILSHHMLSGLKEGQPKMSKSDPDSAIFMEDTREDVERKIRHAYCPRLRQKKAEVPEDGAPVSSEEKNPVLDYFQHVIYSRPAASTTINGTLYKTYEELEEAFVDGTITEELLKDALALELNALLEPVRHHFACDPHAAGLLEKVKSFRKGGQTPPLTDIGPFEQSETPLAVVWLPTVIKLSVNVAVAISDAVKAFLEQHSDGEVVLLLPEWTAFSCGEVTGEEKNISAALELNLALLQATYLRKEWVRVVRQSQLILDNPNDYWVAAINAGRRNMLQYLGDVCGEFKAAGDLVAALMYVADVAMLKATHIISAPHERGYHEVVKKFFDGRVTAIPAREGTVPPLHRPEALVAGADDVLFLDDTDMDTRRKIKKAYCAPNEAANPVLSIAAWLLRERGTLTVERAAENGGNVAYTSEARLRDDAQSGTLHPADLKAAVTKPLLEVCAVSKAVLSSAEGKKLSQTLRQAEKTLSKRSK

[10] = biological target: T4, Tyrosyl-tRNA synthetase, putative (Trypanosoma cruzi (strain CL Brener)); assay: Trypanosoma cruzi tyrosyl tRNA synthetase (TcYRS) SOP; format: functional; conditions: 30 µM
[11] = biological target: Chromo domain-containing protein 1 (Saccharomyces cerevisiae (strain ATCC 204508 / S288c) (Baker's yeast)) (UniProt P32657); assay: ScCHD-1 Enzyme Inhibition Assay; format: functional; conditions: 30 µM; also: in the data most compounds retested in dose-response had high values
Chain of Chromo domain-containing protein 1 (Saccharomyces cerevisiae (strain ATCC 204508 / S288c) (Baker's yeast)) (P32657 whole entry, the tested form may be a part): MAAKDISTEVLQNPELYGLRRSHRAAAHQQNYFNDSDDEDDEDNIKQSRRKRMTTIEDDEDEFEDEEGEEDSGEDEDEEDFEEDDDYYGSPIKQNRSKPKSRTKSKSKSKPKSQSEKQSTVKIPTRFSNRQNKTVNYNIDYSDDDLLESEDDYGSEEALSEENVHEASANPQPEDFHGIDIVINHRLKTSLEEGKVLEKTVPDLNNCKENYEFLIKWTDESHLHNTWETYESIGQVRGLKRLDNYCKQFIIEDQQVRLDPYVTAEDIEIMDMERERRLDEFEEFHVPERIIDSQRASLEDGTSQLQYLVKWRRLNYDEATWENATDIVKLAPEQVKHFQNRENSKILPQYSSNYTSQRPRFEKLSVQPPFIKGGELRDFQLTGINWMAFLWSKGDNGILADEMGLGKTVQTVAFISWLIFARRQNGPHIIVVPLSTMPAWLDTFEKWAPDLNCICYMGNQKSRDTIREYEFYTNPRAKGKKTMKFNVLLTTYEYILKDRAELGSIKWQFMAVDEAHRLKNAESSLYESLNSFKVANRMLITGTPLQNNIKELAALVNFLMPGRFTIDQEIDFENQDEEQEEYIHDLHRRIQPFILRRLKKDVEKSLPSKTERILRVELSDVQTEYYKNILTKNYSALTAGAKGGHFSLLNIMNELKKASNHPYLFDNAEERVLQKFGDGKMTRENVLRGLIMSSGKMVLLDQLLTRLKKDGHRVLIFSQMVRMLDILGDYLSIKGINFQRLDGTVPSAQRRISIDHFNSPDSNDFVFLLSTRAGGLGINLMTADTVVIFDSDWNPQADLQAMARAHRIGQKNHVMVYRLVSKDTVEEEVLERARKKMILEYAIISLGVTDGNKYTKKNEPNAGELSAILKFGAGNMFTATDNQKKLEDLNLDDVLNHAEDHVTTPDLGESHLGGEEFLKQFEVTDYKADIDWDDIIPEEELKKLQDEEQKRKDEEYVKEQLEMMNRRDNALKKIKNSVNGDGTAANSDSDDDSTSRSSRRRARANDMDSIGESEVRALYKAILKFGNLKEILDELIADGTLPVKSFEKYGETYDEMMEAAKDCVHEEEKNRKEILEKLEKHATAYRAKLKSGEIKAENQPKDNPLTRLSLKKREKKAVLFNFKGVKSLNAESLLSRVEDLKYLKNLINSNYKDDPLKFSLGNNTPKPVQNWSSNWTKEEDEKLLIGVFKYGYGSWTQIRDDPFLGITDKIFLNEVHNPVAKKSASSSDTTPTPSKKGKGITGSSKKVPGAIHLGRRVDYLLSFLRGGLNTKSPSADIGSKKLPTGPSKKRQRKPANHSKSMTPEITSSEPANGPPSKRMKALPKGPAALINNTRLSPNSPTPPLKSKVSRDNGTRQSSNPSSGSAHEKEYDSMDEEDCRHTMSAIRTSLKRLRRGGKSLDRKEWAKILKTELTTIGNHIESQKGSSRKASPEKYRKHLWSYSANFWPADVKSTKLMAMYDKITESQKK

Chain of Sialic acid-binding Ig-like lectin 9 (Homo sapiens) (Q9Y336 whole entry): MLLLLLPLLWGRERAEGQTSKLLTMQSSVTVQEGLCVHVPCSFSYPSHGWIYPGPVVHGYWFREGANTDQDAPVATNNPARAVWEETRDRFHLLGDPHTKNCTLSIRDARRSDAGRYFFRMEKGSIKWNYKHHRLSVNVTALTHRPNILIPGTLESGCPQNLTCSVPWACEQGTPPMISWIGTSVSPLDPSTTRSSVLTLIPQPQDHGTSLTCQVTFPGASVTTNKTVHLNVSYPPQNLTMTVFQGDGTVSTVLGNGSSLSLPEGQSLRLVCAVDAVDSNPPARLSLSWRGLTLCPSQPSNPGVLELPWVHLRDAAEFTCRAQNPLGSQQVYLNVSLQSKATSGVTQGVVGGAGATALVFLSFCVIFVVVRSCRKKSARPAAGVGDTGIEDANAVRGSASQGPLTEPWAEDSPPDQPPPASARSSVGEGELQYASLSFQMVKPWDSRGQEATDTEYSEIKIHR
Chain of Protein translocase subunit SecA (Escherichia coli (strain K12)) (P10408 whole entry): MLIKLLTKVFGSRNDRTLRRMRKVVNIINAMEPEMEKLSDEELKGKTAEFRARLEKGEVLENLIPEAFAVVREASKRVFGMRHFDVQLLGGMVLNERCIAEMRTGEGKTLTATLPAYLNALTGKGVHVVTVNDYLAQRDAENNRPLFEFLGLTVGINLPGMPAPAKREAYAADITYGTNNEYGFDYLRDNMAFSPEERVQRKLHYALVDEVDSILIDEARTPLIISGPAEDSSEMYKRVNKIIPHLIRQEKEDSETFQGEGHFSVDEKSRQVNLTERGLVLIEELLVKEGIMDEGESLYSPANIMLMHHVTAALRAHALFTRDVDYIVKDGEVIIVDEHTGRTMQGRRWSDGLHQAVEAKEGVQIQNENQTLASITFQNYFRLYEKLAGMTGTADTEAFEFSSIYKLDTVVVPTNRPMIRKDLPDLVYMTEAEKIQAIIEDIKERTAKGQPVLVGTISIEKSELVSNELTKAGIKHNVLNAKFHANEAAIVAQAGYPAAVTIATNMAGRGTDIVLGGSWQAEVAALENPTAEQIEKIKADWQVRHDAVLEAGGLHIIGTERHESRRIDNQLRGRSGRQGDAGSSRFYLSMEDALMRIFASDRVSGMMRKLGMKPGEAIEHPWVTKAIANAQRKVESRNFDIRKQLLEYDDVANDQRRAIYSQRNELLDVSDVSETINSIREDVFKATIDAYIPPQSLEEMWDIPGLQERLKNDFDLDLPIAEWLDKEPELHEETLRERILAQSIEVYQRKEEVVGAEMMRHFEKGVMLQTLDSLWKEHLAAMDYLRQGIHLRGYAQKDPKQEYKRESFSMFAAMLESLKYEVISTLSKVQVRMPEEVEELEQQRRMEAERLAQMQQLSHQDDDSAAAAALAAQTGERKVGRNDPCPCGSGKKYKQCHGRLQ

Row | SMILES | Percent Effect [1] [%] | Percent Effect [2] [%] | Percent Effect [3] [%] | Percent Effect [4] [%] | Percent Effect [5] [%] | Percent Effect [6] [%] | Percent Effect [7] [%] | Percent Effect [8] [%] | Percent Effect [9] [%] | Percent Effect [10] [%] | Percent Effect [11] [%]
1 | COCCc1noc(CNCC2CCCN2c2cccnn2)n1 (stereo unspecified) | -4.29 | 18.2 | -3.94 | -5.52 | 4.41 | -5.68 | 20.8 | 2.37 | 10.5 | 32.9 | -23.1
2 | CN(C)C(=O)CCCNC(=O)C(c1cccc(F)c1)N(C)C (stereo unspecified) | 0.633 | 13.5 | -10.5 | 5.14 | 5.41 | -1.43 | 11.7 | 24.9 | 10.1 | 12.2 | -1.94
3 | NS(=O)(=O)CCNC(=O)C1(c2ccc(Br)cc2)CC1 | 2.05 | 7.79 | -1.42 | 6.68 | 4.23 | -13.8 | 13 | -0.291 | 2.15 | 16.1 | -2.63
4 | Cc1n[nH]c(C2CN(CC(=O)NCc3ccco3)CCO2)n1 (stereo unspecified) | -7.98 | 0 | 3.1 | -5.39 | -5.36 | -2.6 | 6.8 | 24.6 | -1.64 | -3.7 | -2.33
5 | Cc1cc2c(=O)n3c(nc2s1)CCN(Cc1ccncc1)CC3 | 2.21 | 4.05 | 13.8 | -10.1 | -4.94 | 5.8 | 4.21 | 19.7 | 3.23 | 9.09 | -10.3
6 | CN(C)CC1(O)CCN(S(=O)(=O)c2ccc(F)c(F)c2)C1 (stereo unspecified) | -6.44 | 23 | -0.681 | -1.29 | 5.34 | -3.48 | 20.9 | 1.49 | 3.23 | 6.49 | -21.7
7 | Cc1cc(-c2cnc(NC3CCCC3)nc2-c2ccoc2C)on1 | -2.76 | 14.9 | 65.2 | 4.01 | 0.395 | -0.696 | 5.77 | 14.7 | 6.45 | 3.9 | -16
8 | Cc1ccc(C(NC(=O)[C@H]2CC[C@@H](O)CC2)c2cccnc2)cc1C (stereo partly specified) | -7.06 | 5.33 | 2.02 | 2.58 | -1.07 | 4.17 | 8.2 | -9.12 | 0.546 | 8.64 | -6.38
9 | O=C([C@H]1C[C@H]2OCC[C@H]2N(CCc2ccccc2)C1)N1CCCCO1 | -4.49 | 5.41 | 7.77 | -1.67 | -0.0978 | 3.5 | 11.4 | -14.2 | 5.41 | 15.4 | 6.02
10 | O=C(c1cc(COc2ccc3c(c2)OCO3)[nH]n1)N1CCOCC1 | -8.28 | -2.74 | 9.08 | -1.9 | -4.37 | 0.798 | 7.45 | 6.61 | -3.12 | -3.7 | -5.41
11 | CN1CCN(C(=O)c2ccc(=O)n(C)c2)Cc2ccccc21 | -3.95 | -16.2 | -7.07 | 15.3 | 3.62 | -4.25 | 0.539 | 5.67 | 3.96 | 18.3 | -2.09

Source: ChEMBL document CHEMBL3988442, “University of Dundee, Small-Polar-MMV Screening Library” (2021)
